Only some compounds are listed: those with a hit (about 1.3% of all), similar ones and a draw of the others.
SRC1 inh = SRC1 coactivator transcriptional activity inhibitors, primary screen, cell-based, luminescence; Nuclear receptor coactivator 1 (Homo sapiens), Q15788; HEK293 GAL4-SRC1 luciferase reporter; inhibition, % at 3.6 µM; 360,000 compounds, 0.12% hits;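 active = inhibition above the campaign mean plus 3 SD, with each screening campaign given its own cutoff, cut at about 60% in these data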;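 note: 0% = DMSO treated cells and 100% = gossypol at 36 µM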
NCOA3 inh = SRC3 coactivator transcriptional activity inhibitors, primary screen, cell-based, luminescence. Nuclear receptor coactivator 3 (Homo sapiens), Q9Y6Q9. 360,000 compounds, 0.17% hits. inhibition, % at 3.6 µM. HEK293 GAL4-SRC3 luciferase reporter. AID 588352, 2011;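 active = inhibition above a per-campaign cutoff, the mean of all compounds plus 3 SD, cut at about 60% in these data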;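 note: 0% = DMSO-treated cells and 100% = gossypol-treated cells at 36 µM; higher means less SRC3-driven luciferase light from the GAL4 reporter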
Target sequence (Q9Y6Q9 whole entry, looked up, the tested form may be a part): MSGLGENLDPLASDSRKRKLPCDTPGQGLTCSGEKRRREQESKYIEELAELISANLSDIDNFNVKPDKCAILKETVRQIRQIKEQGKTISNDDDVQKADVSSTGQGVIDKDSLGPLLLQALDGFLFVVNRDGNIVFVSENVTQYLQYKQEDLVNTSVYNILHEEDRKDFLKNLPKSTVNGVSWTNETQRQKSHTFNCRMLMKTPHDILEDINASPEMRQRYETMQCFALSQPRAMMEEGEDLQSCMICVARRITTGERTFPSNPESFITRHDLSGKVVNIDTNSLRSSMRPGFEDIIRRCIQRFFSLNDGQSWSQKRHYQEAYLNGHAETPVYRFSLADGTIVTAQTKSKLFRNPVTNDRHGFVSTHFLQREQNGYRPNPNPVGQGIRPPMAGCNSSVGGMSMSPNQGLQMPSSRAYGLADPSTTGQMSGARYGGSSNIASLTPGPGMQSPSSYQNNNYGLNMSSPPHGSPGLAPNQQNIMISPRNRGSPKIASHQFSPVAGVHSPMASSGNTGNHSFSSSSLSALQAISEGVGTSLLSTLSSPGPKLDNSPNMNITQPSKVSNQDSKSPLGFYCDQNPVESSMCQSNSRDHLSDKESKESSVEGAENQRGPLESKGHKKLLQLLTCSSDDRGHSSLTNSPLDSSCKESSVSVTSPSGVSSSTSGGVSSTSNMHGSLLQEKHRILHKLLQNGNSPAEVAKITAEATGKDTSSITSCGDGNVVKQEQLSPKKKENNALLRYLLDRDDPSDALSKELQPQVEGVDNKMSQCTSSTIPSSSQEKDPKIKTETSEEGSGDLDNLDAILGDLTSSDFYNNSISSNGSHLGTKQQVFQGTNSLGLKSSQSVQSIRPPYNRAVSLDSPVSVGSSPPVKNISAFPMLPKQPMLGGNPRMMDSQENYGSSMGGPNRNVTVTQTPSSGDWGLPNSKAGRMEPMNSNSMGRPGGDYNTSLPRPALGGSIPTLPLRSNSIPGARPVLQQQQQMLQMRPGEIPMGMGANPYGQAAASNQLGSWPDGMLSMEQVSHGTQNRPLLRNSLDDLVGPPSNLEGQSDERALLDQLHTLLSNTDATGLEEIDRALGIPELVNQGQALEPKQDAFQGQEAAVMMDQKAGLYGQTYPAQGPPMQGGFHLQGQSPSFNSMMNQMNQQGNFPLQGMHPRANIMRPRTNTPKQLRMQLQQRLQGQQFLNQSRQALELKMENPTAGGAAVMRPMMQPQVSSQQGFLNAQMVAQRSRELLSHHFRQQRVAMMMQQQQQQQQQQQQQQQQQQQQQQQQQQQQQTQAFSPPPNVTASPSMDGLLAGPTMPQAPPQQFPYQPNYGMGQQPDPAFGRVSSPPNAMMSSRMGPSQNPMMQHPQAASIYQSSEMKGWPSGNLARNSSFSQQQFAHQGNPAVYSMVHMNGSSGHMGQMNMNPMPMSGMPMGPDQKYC
NCOA2 inhibitor = inhibition of GAL4-SRC2 driven luciferase reporter, primary screen, SRC2 inhibitor project, cell-based, luminescence; 370,000 compounds, 0.17% hits; inhibition, % at 9 µM; HEK293 GAL4-SRC2 luciferase reporter; Nuclear receptor coactivator 2 (Homo sapiens), Q15596;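 active = inhibition above the mean inhibition of all tested compounds plus 3 SD, set per campaign, cut at about 52% in these data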;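 note: 0% = DMSO treated cells and 100% = cells given Gossypol at 36 µM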
Gli-Sufu block = Gli-Sufu pathway antagonists, primary screen, luciferase luminescence, Sufu-KO-LIGHT cells, uHTS; Sufu-KO-LIGHT fibroblasts, Gli luciferase reporter luminescence; inhibition, % at 5 µM; 340,000 compounds, 0.74% hits; AID 588413, 2011;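 active = inhibition above about 55%, limit read from the data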;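 note: 0% = DMSO-treated cells and 100% = wells with medium but no cells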
NR5A2 inv ag = LRH-1 (NR5A2) inverse agonists, primary screen, cell-based, luminescence, HEK293T, StAR-luciferase reporter. LRH-1 transfected, 24 h. 360,000 compounds, 0.13% hits. inhibition, % at 3.6 µM. AID 602396, 2012. Nuclear receptor subfamily 5 group A member 2 (Homo sapiens), O00482;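 active = inhibition above the mean inhibition of all tested compounds plus 3 SD, cut at about 73% in these data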;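 note: 0% = DMSO wells and 100% = reporter-only cells lacking LRH-1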
NR2F2 inh = NR2F2 transcriptional activity inhibitors, primary screen, cell-based, luciferase reporter, HEK293T, luminescence | COUP transcription factor 2 (Homo sapiens), P24468 | HEK293T NGFI-A luciferase reporter | inhibition, % at 8.6 µM | 370,000 compounds, 0.7% hits | AID 686940, 2013;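 active = inhibition above a per-plate cutoff, mean inhibition of test wells between control levels plus 3 SD, cut at about 38% in these data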;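 note: cells cotransfected with COUP-TFII expression vector driving the NGFI-A reporter; 0% = median of COUP-TF2 test wells and 100% = reporter-only cells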
Gli-Sufu confirm = Gli-SUFU pathway antagonists, confirmation, single concentration, luciferase luminescence, Sufu-KO-LIGHT cells | shares compounds with Gli-Sufu block | Gli luciferase reporter | inhibition, % at 5 µM | 2,500 compounds, 40% hits | AID 602428, 2012;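 active = mean inhibition at 5 µM reaching about 45%, limit read from the data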;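 note: plate controls were DMSO-treated cells for no effect and wells lacking cells for full effect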
Gli cytotox = cytotoxicity in Sufu-KO-LIGHT cells, confirmation, cytotoxicity control for Gli-SUFU antagonist project, cell-based, ATP luminescence, single concentration | shares compounds with Gli-Sufu block | cytotoxicity, % at 5 µM | 2,500 compounds, 32% hits;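 active = mean cytotoxicity at 5 µM above about 25%, limit read from the data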;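 note: cells exposed to compound overnight for roughly 16 to 18 hours; plate controls were DMSO wells with cells for no effect and medium without cells for full effect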
Wnt3a counter = Wnt3a reporter signal inhibition, confirmation, counter-screen for Gli-SUFU antagonist project, Wnt-LIGHT cells, luminescence, single concentration; shares compounds with Gli-Sufu block; Wnt3a-driven luciferase reporter; inhibition, % at 6.25 µM; 2,500 compounds, 20% hits; AID 651995, 2013;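 active = mean inhibition above about 25%, limit read from the data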
Numbers without * were called inactive; · = no result shown.

SMILES	SRC1 inh	NCOA3 inh	NCOA2 inhibitor	Gli-Sufu block	NR5A2 inv ag	NR2F2 inh	Gli-Sufu confirm	Gli cytotox	Wnt3a counter
COc1ccc(S(=O)(=O)Cc2ccc(C(=O)NCC(OC)OC)o2)cc1	-1	3	28	54	11	0	20	11	1
CCN(CCCNC(=O)c1cc2c(-c3cccc(OC)c3)nn(C)c2s1)Cc1ccccc1	11	-4	-11	59*	-30	-5	16	7	-31
CCn1c(=O)c2cc(C(=O)NCC(OC)OC)sc2c2ccccc21	15	-36	-5	50	16	-10	29	2	3
O=C(O)c1ccc(CSc2nnc(COc3ccccc3)o2)cc1	7	10	2	4	7	7	·	·	·
C[C@H]1[C@@H](OC(=O)N2CCOCC2)CC[C@@]23CCCN2C(=O)CCC[C@@H]13	·	·	·	·	·	-8	·	·	·
CCC(C)NS(=O)(=O)c1ccc(S(=O)(=O)N2CCCC3(CCCCC3)C2)cc1 (stereo unspecified)	-4	9	-4	53	13	-3	43	26*	6
CN(C)S(=O)(=O)c1cccc(C(=O)OCC(=O)Nc2sccc2C#N)c1	-6	17	·	99*	9	·	17	5	-65
CN(Cc1ccccc1Cl)C(=O)CN1C(=O)C2(OCCCO2)c2ccccc21	·	·	-36	·	·	20	·	·	·
COc1ccccc1N(C)S(=O)(=O)c1ccc(C(=O)NCc2ccccc2CN2CCCC2)cc1	-21	4	-5	52	-46	-10	34	17	-34
CCCCCCCCN1C(=O)[C@@H](CC(=O)NCc2ccc(OC)c(OC)c2)C[C@@]2(C(=O)OC)C1=C[C@H](COCc1ccccc1)O[C@@H]2C	·	·	8	·	·	16	·	·	·
COc1ccc(/C=C(/NC(=O)c2ccccc2)C(=O)N/N=C/c2ccc3c(c2)OCO3)cc1OC	-15	-9	4	84*	9	2	18	0	-7
O=C(NC1CC1)C1=C[C@H](C2CCCCC2)C[C@H](OCCCCO)O1	-32	-71	-13	-3	2	2	·	·	·
Cc1ccc(C)c(-c2cc(C(=O)N/N=C/c3cccnc3)c3ccccc3n2)c1	5	12	3	52	45	7	19	7	-40
CCN(CC)S(=O)(=O)c1cccc(NC(=O)CCSc2ccc(Cl)cc2)c1	3	4	7	51	9	10	10	28*	-33
O=C1C(Cc2cccc([N+](=O)[O-])c2)SC(=Nc2ccccc2)N1c1ccccc1 (stereo unspecified)	9	18	9	62*	4	7	19	24	-36
CCn1ncc(C2=NOC(C(=O)NCc3ccc(Cl)cc3)C2)c1C (stereo unspecified)	-5	-13	24	50	18	-31	50*	45*	1
c1ccc(-c2nnc(-c3ccccn3)nn2)nc1	-124	-83	-60	-104	-126	-46	·	·	·
Cc1ccc(S(=O)(=O)C(NC(=O)c2ccccc2)=C(Cl)Cl)cc1	-1	-1	52	2	3	17	·	·	·
O=C(CN1CCSCC1)c1c[nH]c2ccccc12	-3	-1	-40	99*	-3	-4	22	9	-34
Cc1ccc(-c2cc(N)n[nH]2)cc1	-1	-27	-33	-25	9	5	·	·	·
COC(=O)C1=C(C)N(Cc2ccc(C(F)(F)F)cc2)C(=NCc2ccccc2C(F)(F)F)NC1c1ccccc1 (stereo unspecified)	·	·	-10	·	·	14	·	·	·
C=C(C)Cn1c(CN(C)Cc2ccccc2)nc2c1c(=O)n(C)c(=O)n2C	15	-12	-42	58*	16	-17	25	38*	-8
COC(=O)c1[nH]c2c(c1C)C(=O)CC(c1ccccc1)C2 (stereo unspecified)	4	12	28	57*	13	-100	52*	53*	-24
COC(=O)[C@]12C[C@H](CC(=O)NCCc3ccccc3OC)C(=O)N(CCC3=CCCCC3)C1=C[C@H](C(C)C)O[C@@H]2C1CC1	·	·	21	·	·	-1	·	·	·
COc1cc(/C=C2/NC(=O)N(c3cccc(Cl)c3)C2=O)ccc1O	-38	-20	16	75*	-54	1	80*	23	46*
SMILES	SRC1 inh	NCOA3 inh	NCOA2 inhibitor	Gli-Sufu block	NR5A2 inv ag	NR2F2 inh	Gli-Sufu confirm	Gli cytotox	Wnt3a counter
CC(=O)c1cn(CC(=O)Nc2cccc(C)c2C)c2ccccc12	25	19	14	14	21	23	·	·	·
COc1ccc(CN(C2CCCC2)S(=O)(=O)c2ccc(-n3cnnn3)cc2)cc1OC	10	6	-13	-9	3	7	·	·	·
CC1(C)Cc2c(sc3nc(-c4ccccc4)n(N)c(=O)c23)CO1	-41	-5	1	74*	-31	12	6	-7	-74
CN(CCOC(=O)c1cccs1)C1CN(Cc2cn(Cc3ccccc3Cl)nn2)S(=O)(=O)C1 (stereo unspecified)	·	·	-11	·	·	-9	·	·	·
CCc1nc2ccc(C(=O)NCCCN3CCN(c4ccccc4F)CC3)cc2nc1CC	-9	-11	10	55	10	0	18	27*	-42
COc1cccc(CNC(=O)Cn2c(-c3ccccc3)cc(C(C)=O)c2C)c1	·	·	5	·	·	-6	·	·	·
CCn1c(C)nc2cc(-c3nnc(-c4c(-c5ccccc5)noc4C)o3)ccc21	7	10	-9	70*	3	1	77*	17	18
N#CCC[C@H]1CC[C@]2(CCCN(C(=O)c3ccccc3)C2)O1	·	·	19	·	·	-3	·	·	·
C=CCN1[C@H](CC(C)C)COc2cc(N3CCCC3)ccc2S1(=O)=O	·	·	21	·	·	1	·	·	·
CCn1ncc(C2=NOC(C(=O)Nc3ccc(C)cc3)C2)c1C (stereo unspecified)	11	2	19	6	18	13	·	·	·
CN(C)S(=O)(=O)c1ccc(S(=O)(=O)N2CCCC(C(=O)NC3CCCC3)C2)cc1 (stereo unspecified)	-8	-3	13	70*	-12	6	28	33*	3
COc1ccccc1CCNC(=O)c1ccc(C)o1	-20	0	6	57*	-30	6	4	25	-1

Bioassay records (PubChem)
